# Results published in PubChem BioAssay.
# Inconclusive results are not listed. Calls of active or inactive are those of the source.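 The calls were made as follows, unless noted: active = cell viability at or below a set limit in both duplicate runs, the limit being the all-compound median minus 4 SD (cut at about 23% in these data, passing the limit was not always enough); inconclusive = no clear call, values can overlap the other calls; inactive = the rest.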
# Assay: viability gain of MRP-1-high H69AR cells under doxorubicin, pilot screen, MRP-1 activator project, CellTiter-Glo, duplicate (AID 807;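 active = viability increase at or above a cutoff of the median across tested compounds plus 3 SD, cut at about 8.5% in these data, passing the limit was not always enough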;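 also: compound pretreatment 18-22 h then 72 h combined with doxorubicin; 0% = doxorubicin alone and 100% = vehicle without doxorubicin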)
# Conditions: H69AR viability with doxorubicin, CellTiter-Glo luminescence; at 10 µM; active compounds read high
row,Structure (SMILES),viability increase
1,Cc1cc(NC(=O)C2CC(c3ccc(F)cc3)=NO2)no1 (stereo not given),-0.18% (inactive)
2,CN1CCN(Cc2nc3c(c(=O)n(C)c(=O)n3C)n2CCc2ccccc2)CC1,-1.67% (inactive)
3,CCOC(=O)c1ccc(NC(=O)CSc2nc3c(c(=O)n2-c2ccccc2OC)SCC3)cc1,-2.33% (inactive)
4,C=COCCn1c(-c2nonc2N)nc2ccccc21,-4.61% (inactive)
5,Cc1cc(OCC(=O)Nc2cc(-c3nn4c(C)nnc4s3)ccc2C)ccc1Cl,-0.6% (inactive)
6,O=C(Cn1cc2c(n1)CCCCC2)NCc1ccccc1,-0.82% (inactive)
7,COc1cccc(N2CCN(C(=O)c3ccc4nc(N5CCCCC5)sc4c3)CC2)c1,0.85% (inactive)
8,CCOC(=O)c1c(C)oc2cc(Br)c(O)c(Br)c12,-2.05% (inactive)
9,O=C(CSc1ccc2nnc(-c3ccccn3)n2n1)NCc1ccc2c(c1)OCO2,-3.68% (inactive)
10,Cc1ccnc(N2C(=O)c3ccccc3C2Nc2cccc(C)c2C)c1 (stereo not given),0.92% (inactive)
11,COc1cccc(/C=C2\N=C(SC)SC2=O)c1OC,-3.76% (inactive)
12,Cn1c(NC(=O)c2ccc(Cl)cc2Cl)cc(=O)n(C)c1=O,-2.37% (inactive)
13,CC(=O)Nc1cccc(N2C(=O)CC(Cc3ccccc3)C2=O)c1 (stereo not given),-1.68% (inactive)
14,COC(=O)C(C)NC(=O)C1CCCN1S(=O)(=O)c1cc(C)c(Cl)cc1C (stereo not given),-1.54% (inactive)
15,Cc1ccc(N(C(=O)CC2NC(=O)NC2=O)C2(C(=O)NC3CCCC3)CCCCC2)cc1 (stereo not given),-1.56% (inactive)
16,CC1(C)CC(=O)C=C(Nc2ccccc2F)C1,-2.25% (inactive)
17,COc1ccc(S(=O)(=O)N(C)c2c(C)n(C)n(-c3ccccc3)c2=O)cc1OC,-1.65% (inactive)
18,CCCC(=O)NCCCc1nc2ccccc2n1CCC,-1.65% (inactive)
19,COc1ccccc1C(=O)n1nc(C)cc1C,0.58% (inactive)
20,CC1CCCCN1Cc1nc2c(c(=O)n(C)c(=O)n2C)n1Cc1c(F)cccc1Cl (stereo not given),-3.05% (inactive)

row,Structure (SMILES),viability increase
1,O=C(c1ccc(NC2=NC3CS(=O)(=O)CC3S2)cc1)N1CCc2ccccc2C1 (stereo not given),-0.55% (inactive)
2,COc1cccc(C(=O)NCc2cn3ccsc3n2)c1,-1.05% (inactive)
3,COc1ccc2[nH]c(C)c(CCN3C(=O)C4CC=CCC4C3=O)c2c1 (stereo not given),0.77% (inactive)
4,CCOC(=O)c1[nH]c(C)c(C(=O)NCCN2CCOCC2)c1C,-1.39% (inactive)
5,COc1cccc(CNC(=O)CN(c2cc(C)cc(C)c2)S(=O)(=O)c2c(C)noc2C)c1,-2.41% (inactive)
6,CCC(=NCCc1ccccc1)C1=C(O)CCC1=O,-2.05% (inactive)
7,O=C(CN1CCN(Cc2ccccc2F)C1=O)NCCN1CCOCC1,-0.58% (inactive)
8,CCOc1ccccc1NC(=O)c1c(NC(=O)CNCc2ccco2)sc2c1CCC2,-6.75% (inactive)
9,O=C1C2CCCN2C(c2ccc(Br)cc2)N1c1ccc(F)cc1 (stereo not given),-3.07% (inactive)
10,Cc1ccc(O)c(-c2cc(C(F)(F)C(F)F)[nH]n2)c1,-4.24% (inactive)
11,COc1ccc(Cc2nc(-c3ccc(-n4cccc4)cc3)no2)cc1,3.66% (inactive)
12,CCN(CC)CCN1C(=O)c2ccccc2NC1c1cccc(F)c1 (stereo not given),-2.21% (inactive)
13,CCOC(=O)COc1cccc2c(=O)n(CC(=O)N3CCc4ccccc43)ccc12,-2.89% (inactive)
14,Cc1ccc(S(=O)(=O)/N=C(/Nc2nc(C)cc(C)n2)N2CCOCC2)cc1,-3.21% (inactive)
15,O=C(COc1ccc(S(=O)(=O)NC2CCCCC2)cc1)N1CCN(c2ccc(F)cc2)CC1,-0.23% (inactive)
16,COc1ccc(S(=O)(=O)Cc2ccc(C(=O)N3CCc4ccccc4C3)o2)cc1,-0.44% (inactive)
17,Cc1c(C(=O)NCC(C)C)sc2nc(-c3ccc(F)cc3)cn12,1.99% (inactive)
18,CCCN1CCN(C(=O)C2CCN(S(=O)(=O)c3ccc4c(c3)oc(=O)n4C)CC2)CC1,-0.29% (inactive)
19,COc1ccc(C(=O)/C=C/N2CCCCC2)cc1OC,-4.55% (inactive)
20,CCOCCn1c(CN(Cc2ccccc2)Cc2ccccc2)nc2c1c(=O)n(C)c(=O)n2C,-2.62% (inactive)

# Assay: growth suppression of beta-catenin knockout HCT116, pilot screen, human colon tumor cells (AID 823);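 also: 0% = wells killed by 20 µM Hyamine and 100% = untreated DMSO cell wells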
# Conditions: CellTiter-Glo, 60 h, at 10 µM, active compounds read low
row,Structure (SMILES),viability
1,Cc1cc(NC(=O)C2CC(c3ccc(F)cc3)=NO2)no1 (stereo not given),101% (inactive)
2,CN1CCN(Cc2nc3c(c(=O)n(C)c(=O)n3C)n2CCc2ccccc2)CC1,92.8% (inactive)
3,CCOC(=O)c1ccc(NC(=O)CSc2nc3c(c(=O)n2-c2ccccc2OC)SCC3)cc1,85.7% (inactive)
4,C=COCCn1c(-c2nonc2N)nc2ccccc21,82.4% (inactive)
5,Cc1cc(OCC(=O)Nc2cc(-c3nn4c(C)nnc4s3)ccc2C)ccc1Cl,95.6% (inactive)
6,O=C(Cn1cc2c(n1)CCCCC2)NCc1ccccc1,102% (inactive)
7,COc1cccc(N2CCN(C(=O)c3ccc4nc(N5CCCCC5)sc4c3)CC2)c1,89.1% (inactive)
8,CCOC(=O)c1c(C)oc2cc(Br)c(O)c(Br)c12,93.6% (inactive)
9,O=C(CSc1ccc2nnc(-c3ccccn3)n2n1)NCc1ccc2c(c1)OCO2,91.6% (inactive)
10,Cc1ccnc(N2C(=O)c3ccccc3C2Nc2cccc(C)c2C)c1 (stereo not given),92% (inactive)
11,COc1cccc(/C=C2\N=C(SC)SC2=O)c1OC,89.8% (inactive)
12,Cn1c(NC(=O)c2ccc(Cl)cc2Cl)cc(=O)n(C)c1=O,98.7% (inactive)
13,CC(=O)Nc1cccc(N2C(=O)CC(Cc3ccccc3)C2=O)c1 (stereo not given),91.5% (inactive)
14,COC(=O)C(C)NC(=O)C1CCCN1S(=O)(=O)c1cc(C)c(Cl)cc1C (stereo not given),93.8% (inactive)
15,Cc1ccc(N(C(=O)CC2NC(=O)NC2=O)C2(C(=O)NC3CCCC3)CCCCC2)cc1 (stereo not given),95.2% (inactive)
16,CC1(C)CC(=O)C=C(Nc2ccccc2F)C1,111% (inactive)
17,COc1ccc(S(=O)(=O)N(C)c2c(C)n(C)n(-c3ccccc3)c2=O)cc1OC,95.5% (inactive)
18,CCCC(=O)NCCCc1nc2ccccc2n1CCC,102% (inactive)
19,COc1ccccc1C(=O)n1nc(C)cc1C,92% (inactive)
20,CC1CCCCN1Cc1nc2c(c(=O)n(C)c(=O)n2C)n1Cc1c(F)cccc1Cl (stereo not given),78.6% (inactive)

row,Structure (SMILES),viability
1,O=C(c1ccc(NC2=NC3CS(=O)(=O)CC3S2)cc1)N1CCc2ccccc2C1 (stereo not given),109% (inactive)
2,COc1cccc(C(=O)NCc2cn3ccsc3n2)c1,110% (inactive)
3,COc1ccc2[nH]c(C)c(CCN3C(=O)C4CC=CCC4C3=O)c2c1 (stereo not given),105% (inactive)
4,CCOC(=O)c1[nH]c(C)c(C(=O)NCCN2CCOCC2)c1C,103% (inactive)
5,COc1cccc(CNC(=O)CN(c2cc(C)cc(C)c2)S(=O)(=O)c2c(C)noc2C)c1,90.3% (inactive)
6,CCC(=NCCc1ccccc1)C1=C(O)CCC1=O,98.3% (inactive)
7,O=C(CN1CCN(Cc2ccccc2F)C1=O)NCCN1CCOCC1,109% (inactive)
8,CCOc1ccccc1NC(=O)c1c(NC(=O)CNCc2ccco2)sc2c1CCC2,76.7% (inactive)
9,O=C1C2CCCN2C(c2ccc(Br)cc2)N1c1ccc(F)cc1 (stereo not given),94.2% (inactive)
10,Cc1ccc(O)c(-c2cc(C(F)(F)C(F)F)[nH]n2)c1,97.1% (inactive)
11,COc1ccc(Cc2nc(-c3ccc(-n4cccc4)cc3)no2)cc1,98.3% (inactive)
12,CCN(CC)CCN1C(=O)c2ccccc2NC1c1cccc(F)c1 (stereo not given),84.4% (inactive)
13,CCOC(=O)COc1cccc2c(=O)n(CC(=O)N3CCc4ccccc43)ccc12,98.6% (inactive)
14,Cc1ccc(S(=O)(=O)/N=C(/Nc2nc(C)cc(C)n2)N2CCOCC2)cc1,98.7% (inactive)
15,O=C(COc1ccc(S(=O)(=O)NC2CCCCC2)cc1)N1CCN(c2ccc(F)cc2)CC1,65.5% (inactive)
16,COc1ccc(S(=O)(=O)Cc2ccc(C(=O)N3CCc4ccccc4C3)o2)cc1,92.7% (inactive)
17,Cc1c(C(=O)NCC(C)C)sc2nc(-c3ccc(F)cc3)cn12,111% (inactive)
18,CCCN1CCN(C(=O)C2CCN(S(=O)(=O)c3ccc4c(c3)oc(=O)n4C)CC2)CC1,108% (inactive)
19,COc1ccc(C(=O)/C=C/N2CCCCC2)cc1OC,77.8% (inactive)
20,CCOCCn1c(CN(Cc2ccccc2)Cc2ccccc2)nc2c1c(=O)n(C)c(=O)n2C,64.7% (inactive)
